# According to PubChem BioAssay (EPA / NIEHS):
# Inconclusive results are not listed. Activity calls are given as the source filed them. The calls were made as follows: active = hit-call score of the fitted dose curve at least 0.9, where 1 is the maximum; inconclusive = response in the unintended direction; inactive = score below 0.9.
# Assay: CCTE_Shafer_MEA_acute_LDH: CCTE's Lactate Dehydrogenase Assay for Cytotoxicity in the Neural Acute Assay, Shafer Lab (AID 2284086);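 also: active means LDH release rises above DMSO vehicle level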
# Protocol: CCTE_Shafer_MEA_acute assay is conducted using Axion Biosystems 48 well microelectrode array (MEA) plates and Maestro recording system. Each well of the MEA plate contains a grid of 16 microelectrodes embedded in the culture surface. Electrically active cells, such as neurons, can be cultured over the electrodes, and electrical activity in these cells can be recorded extracellularly. The spontaneous firing of neurons is captured from each electrode on a microsecond timescale providing both temporally and spatially precise data. […] The CCTE_Shafer_MEA_acute assay uses primary cultures of rat cortical neurons. As these cultures mature over time, neural networks develop functional activity and form cohesive networks in which electrical activity can be highly coordinated. Baseline 40-minute recordings are made on days post-plating 13 or 15, followed by a secondary 40-minute recording after chemical exposure.CCTE_Shafer_MEA_acute_LDH is a component of the CCTE_Shafer_MEA_acute assay. It measures the lactate dehydrogenase enzyme activity using spectrophotometry.Data from the assay component CCTE_Shafer_MEA_acute_LDH was analyzed into 1 assay endpoint. This assay endpoint, CCTE_Shafer_MEA_acute_LDH, was analyzed in the positive analysis fitting direction relative to DMSO as the negative control and baseline of activity. Using a type of viability reporter, gain-of-signal activity can be used to understand cell viability.
# Immediately following the 40 min recording in the presence of compounds, 50 uL of media was removed from each well and transferred to a sterile 96-well plate. This was used to determine LDH released from cells during compound exposure using a kit from Promega where absorbance was determined in a Molecular Devices VersaMax plate reader at 490 nm.
row,SMILES,outcome
1,OC(CCl)CCl,inactive
2,Cn1c(=O)c2[nH]cnc2n(C)c1=O,inactive
3,OCc1ccccc1,inactive
4,CCCc1ccccc1,inactive
5,C=CCc1cc(S(=O)(=O)c2ccc(O)c(CC=C)c2)ccc1O,inactive
6,CCCCC(CC)C(=O)OCCOCCOCCOC(=O)C(CC)CCCC (configuration not stated),inactive
7,O=S(=O)(O)c1ccc(N=Nc2c(O)ccc3cc(S(=O)(=O)O)ccc23)cc1,inactive
8,CC(C)C(=O)Nc1ccc([N+](=O)[O-])c(C(F)(F)F)c1,inactive
9,c1ccc2cc3ccccc3cc2c1,inactive
10,COCc1nnc(-c2ccc[n+]([O-])c2)n1-c1c(Cl)c(Cl)cc2[nH]c(=O)c(=O)[nH]c12,inactive
11,c1ccc(C(O[C@@H]2CCCN(CCc3ccc4c(c3)OCO4)C2)c2ccccc2)cc1,inactive
12,CCc1ccc(O)c(C(C)(C)C)c1,inactive
